For one sequence, binding signal results are on record in article PMC7862700, “An all-to-all approach to the identification of sequence-specific readers for epigenetic DNA modifications on cytosine”.

Experiment in all cases: DAPPL (digital affinity profiling via proximity ligation, sequencing); 10 mM Tris-HCl pH 7.5, 50 mM NaCl, 1 mM DTT, 4% glycerol, room temperature, 30 min; GST-TFs on glutathione beads, 16-mer random dsDNA library, 0.1% formaldehyde crosslink after washing; high values mean tight binding
Details in all cases: protein: recombinant; tags: N-terminal GST; dsDNA, one strand shown

For one test, the target named is T1, FLI1 (Homo sapiens, UniProt Q01543 1-452).
T1 sequence: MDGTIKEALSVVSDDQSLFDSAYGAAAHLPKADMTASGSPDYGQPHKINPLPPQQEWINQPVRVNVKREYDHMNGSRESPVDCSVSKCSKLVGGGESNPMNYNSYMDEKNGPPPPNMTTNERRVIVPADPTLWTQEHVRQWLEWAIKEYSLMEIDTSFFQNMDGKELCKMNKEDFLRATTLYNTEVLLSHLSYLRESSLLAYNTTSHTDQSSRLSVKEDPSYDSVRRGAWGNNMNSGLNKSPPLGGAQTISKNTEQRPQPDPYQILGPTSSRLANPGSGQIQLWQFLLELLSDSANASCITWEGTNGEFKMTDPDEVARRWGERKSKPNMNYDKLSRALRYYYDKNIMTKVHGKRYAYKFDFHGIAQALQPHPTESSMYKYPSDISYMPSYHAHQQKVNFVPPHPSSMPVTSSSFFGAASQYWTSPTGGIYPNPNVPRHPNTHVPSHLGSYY
The procedure, abridged: (§1)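 Beads coated with glutathione captured GST-fused human transcription factors that had been expressed in yeast, and the factors were then given DNA barcodes and pooled with a tag-only sample. The pools were incubated with 200 nmole of a random double-stranded 16-mer DNA library in Tris/NaCl/DTT/glycerol buffer for 30 min at room temperature, washed, crosslinked with 0.1% formaldehyde and proximity-ligated with BsaI/T4 ligase at 37 °C for 1 h. PCR amplification and Illumina NextSeq500 sequencing came last. Binding signal is each hexamer's read frequency for a factor divided by its frequency for the tag-only sample.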

A further test deals with T2, ELK1 (Homo sapiens, UniProt P19419 1-428).
T2 sequence: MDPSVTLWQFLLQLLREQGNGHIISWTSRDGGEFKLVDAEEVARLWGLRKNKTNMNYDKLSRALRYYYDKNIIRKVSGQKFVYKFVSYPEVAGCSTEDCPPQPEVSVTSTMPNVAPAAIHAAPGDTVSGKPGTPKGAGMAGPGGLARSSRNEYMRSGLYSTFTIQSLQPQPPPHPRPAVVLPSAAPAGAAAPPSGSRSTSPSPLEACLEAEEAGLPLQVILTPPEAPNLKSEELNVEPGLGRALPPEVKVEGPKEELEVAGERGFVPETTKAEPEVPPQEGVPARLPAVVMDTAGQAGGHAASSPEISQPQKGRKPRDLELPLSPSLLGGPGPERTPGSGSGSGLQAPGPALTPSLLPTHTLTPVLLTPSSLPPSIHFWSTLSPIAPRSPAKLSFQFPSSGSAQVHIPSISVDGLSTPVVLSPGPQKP
Summed up: as §1

A further test has as its target T3, GABPA (Homo sapiens, UniProt Q06546 1-454).
T3 sequence: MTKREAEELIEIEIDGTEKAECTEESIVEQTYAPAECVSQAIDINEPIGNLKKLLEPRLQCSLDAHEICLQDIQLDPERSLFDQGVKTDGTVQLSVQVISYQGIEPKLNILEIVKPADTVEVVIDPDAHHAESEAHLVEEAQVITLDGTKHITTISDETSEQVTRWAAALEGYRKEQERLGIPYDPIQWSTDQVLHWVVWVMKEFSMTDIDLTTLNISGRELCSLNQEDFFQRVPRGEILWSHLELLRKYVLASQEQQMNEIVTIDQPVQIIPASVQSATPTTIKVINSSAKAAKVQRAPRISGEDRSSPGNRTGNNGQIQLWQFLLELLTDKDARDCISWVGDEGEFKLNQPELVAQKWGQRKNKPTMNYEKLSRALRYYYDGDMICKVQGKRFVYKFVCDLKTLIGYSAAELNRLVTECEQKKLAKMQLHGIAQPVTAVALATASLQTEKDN
The procedure, abridged:
as §1

In a further test the target is T4, ERG (Homo sapiens, UniProt P11308 1-479).
T4 sequence: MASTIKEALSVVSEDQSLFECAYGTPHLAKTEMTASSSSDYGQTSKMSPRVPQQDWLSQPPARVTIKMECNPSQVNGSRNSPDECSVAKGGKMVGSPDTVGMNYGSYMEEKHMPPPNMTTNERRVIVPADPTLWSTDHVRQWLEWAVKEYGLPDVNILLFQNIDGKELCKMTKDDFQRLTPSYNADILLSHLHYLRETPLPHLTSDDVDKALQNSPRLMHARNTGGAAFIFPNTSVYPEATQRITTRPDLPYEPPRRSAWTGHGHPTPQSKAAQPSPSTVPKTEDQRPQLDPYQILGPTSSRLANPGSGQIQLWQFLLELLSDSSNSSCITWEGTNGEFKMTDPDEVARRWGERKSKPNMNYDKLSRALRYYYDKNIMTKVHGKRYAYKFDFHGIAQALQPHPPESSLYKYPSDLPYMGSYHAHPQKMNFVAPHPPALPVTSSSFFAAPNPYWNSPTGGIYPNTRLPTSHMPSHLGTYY
Summed up:
as §1

A further test has as its target ELF1 (Homo sapiens, UniProt P32519 1-619). Summed up:
as §1

In another test the target is T5, EHF (Homo sapiens, UniProt Q9NZC4 1-300).
T5 sequence: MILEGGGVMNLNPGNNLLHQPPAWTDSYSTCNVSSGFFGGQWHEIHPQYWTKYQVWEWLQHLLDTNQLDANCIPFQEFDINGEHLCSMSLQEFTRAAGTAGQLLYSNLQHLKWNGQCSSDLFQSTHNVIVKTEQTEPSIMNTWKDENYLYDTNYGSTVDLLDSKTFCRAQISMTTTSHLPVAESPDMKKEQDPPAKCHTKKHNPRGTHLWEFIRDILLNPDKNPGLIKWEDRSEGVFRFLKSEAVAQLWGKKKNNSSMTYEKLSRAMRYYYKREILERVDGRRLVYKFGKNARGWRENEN
The procedure, abridged:
as §1

The next test concerns the target SPI1 (Homo sapiens, UniProt P17947 1-270). Summed up: as §1
Another test concerns the target SPIB (Homo sapiens, UniProt Q01892 1-262). Summed up: as §1
The next test addresses T6, ELK3 (Homo sapiens, UniProt P41970 1-407).
T6 sequence: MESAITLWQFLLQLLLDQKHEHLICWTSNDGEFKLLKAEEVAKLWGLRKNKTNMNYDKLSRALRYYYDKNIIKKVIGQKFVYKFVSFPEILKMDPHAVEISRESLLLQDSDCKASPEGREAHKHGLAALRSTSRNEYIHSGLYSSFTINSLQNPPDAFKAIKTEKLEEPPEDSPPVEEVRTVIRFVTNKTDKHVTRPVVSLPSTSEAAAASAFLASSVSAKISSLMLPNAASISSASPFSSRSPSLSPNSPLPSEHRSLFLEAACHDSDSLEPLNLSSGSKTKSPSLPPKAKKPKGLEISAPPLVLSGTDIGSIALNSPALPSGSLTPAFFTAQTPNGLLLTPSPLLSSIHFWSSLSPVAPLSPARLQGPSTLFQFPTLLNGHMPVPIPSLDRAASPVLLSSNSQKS
The procedure, abridged: as §1

A further test addresses T7, FEV (Homo sapiens, UniProt Q99581 1-238).
T7 sequence: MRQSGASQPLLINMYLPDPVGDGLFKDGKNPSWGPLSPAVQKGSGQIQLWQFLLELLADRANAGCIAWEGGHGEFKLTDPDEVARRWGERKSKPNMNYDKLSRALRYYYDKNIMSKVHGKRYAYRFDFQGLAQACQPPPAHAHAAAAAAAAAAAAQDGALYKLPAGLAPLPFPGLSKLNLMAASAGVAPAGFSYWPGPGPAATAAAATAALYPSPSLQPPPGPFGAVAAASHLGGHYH
Summed up: as §1

The target in a further test is ETV5 (Homo sapiens, UniProt P41161 1-510). Summed up:
as §1

For another test, the target named is T8, SPIC (Homo sapiens, UniProt Q8N5J4 1-248).
T8 sequence: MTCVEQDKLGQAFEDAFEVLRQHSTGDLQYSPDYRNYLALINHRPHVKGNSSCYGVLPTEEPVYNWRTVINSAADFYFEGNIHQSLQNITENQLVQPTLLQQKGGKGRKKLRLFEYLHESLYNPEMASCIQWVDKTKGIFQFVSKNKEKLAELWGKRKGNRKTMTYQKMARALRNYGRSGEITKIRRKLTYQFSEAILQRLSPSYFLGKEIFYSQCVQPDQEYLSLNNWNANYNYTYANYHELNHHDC
Summed up:
as §1

For another test, the target named is ELF4 (Homo sapiens, UniProt Q99607 1-663). Summed up: as §1
ELF4, sequence (Q99607 whole entry): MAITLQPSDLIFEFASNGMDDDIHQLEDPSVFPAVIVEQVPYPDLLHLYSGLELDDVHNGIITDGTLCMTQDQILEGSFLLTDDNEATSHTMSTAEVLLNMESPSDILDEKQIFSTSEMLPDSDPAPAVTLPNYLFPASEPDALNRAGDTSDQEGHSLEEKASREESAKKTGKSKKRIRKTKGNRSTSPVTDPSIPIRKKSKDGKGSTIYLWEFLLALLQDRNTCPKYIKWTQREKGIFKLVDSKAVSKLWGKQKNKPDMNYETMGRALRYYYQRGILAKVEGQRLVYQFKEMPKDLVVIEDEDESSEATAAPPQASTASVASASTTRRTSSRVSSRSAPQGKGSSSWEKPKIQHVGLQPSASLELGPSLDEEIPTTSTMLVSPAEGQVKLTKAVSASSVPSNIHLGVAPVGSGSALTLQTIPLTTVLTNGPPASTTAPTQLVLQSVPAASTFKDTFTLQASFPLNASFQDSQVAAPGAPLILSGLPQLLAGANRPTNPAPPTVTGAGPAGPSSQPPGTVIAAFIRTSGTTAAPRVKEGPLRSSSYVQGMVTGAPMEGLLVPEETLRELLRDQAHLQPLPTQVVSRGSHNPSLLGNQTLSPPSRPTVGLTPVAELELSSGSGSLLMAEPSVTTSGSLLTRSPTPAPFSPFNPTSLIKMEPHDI
A further test has as its target ETV1 (Homo sapiens, UniProt P50549 1-477). The procedure, abridged: as §1
A further test deals with T9, ETV3L (Homo sapiens, UniProt Q6ZN32 1-361).
T9 sequence: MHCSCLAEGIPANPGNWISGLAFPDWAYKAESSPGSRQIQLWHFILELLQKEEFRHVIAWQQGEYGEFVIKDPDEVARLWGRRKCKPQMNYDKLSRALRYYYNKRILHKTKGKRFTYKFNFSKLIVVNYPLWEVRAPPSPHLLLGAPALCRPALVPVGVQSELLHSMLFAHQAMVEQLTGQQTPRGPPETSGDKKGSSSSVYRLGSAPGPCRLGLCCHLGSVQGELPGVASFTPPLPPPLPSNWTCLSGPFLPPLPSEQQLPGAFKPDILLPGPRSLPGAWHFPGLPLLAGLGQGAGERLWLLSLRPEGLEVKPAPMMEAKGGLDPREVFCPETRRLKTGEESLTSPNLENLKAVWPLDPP
The procedure, abridged: as §1

The target in a further test is T10, ETS2 (Homo sapiens, UniProt P15036 1-469).
T10 sequence: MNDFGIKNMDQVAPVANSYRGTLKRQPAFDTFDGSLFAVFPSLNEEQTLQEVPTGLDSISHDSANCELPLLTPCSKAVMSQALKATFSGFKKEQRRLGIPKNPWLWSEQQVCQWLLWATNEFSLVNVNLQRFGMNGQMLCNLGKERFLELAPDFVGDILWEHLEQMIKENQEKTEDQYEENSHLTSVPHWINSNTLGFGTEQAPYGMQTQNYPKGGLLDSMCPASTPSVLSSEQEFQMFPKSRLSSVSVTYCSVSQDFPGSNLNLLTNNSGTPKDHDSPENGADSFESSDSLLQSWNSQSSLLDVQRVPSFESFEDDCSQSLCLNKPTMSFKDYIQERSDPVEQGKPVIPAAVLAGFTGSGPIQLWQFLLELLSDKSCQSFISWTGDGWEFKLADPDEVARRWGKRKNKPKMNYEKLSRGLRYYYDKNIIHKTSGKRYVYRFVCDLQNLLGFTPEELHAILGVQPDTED
Summed up:
as §1

Another test deals with T11, ELF5 (Homo sapiens, UniProt Q9UKW6-2 1-255).
T11 sequence: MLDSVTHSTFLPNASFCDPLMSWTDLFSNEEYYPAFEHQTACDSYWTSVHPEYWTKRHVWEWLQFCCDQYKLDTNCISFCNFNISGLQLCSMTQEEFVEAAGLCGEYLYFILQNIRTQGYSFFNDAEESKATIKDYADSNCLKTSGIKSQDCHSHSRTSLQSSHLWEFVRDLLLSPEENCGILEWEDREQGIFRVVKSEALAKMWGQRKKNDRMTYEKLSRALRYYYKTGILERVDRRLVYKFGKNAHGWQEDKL
Summed up:
as §1

Another test has as its target T12, ETV3 (Homo sapiens, UniProt P41162-2 1-143).
T12 sequence: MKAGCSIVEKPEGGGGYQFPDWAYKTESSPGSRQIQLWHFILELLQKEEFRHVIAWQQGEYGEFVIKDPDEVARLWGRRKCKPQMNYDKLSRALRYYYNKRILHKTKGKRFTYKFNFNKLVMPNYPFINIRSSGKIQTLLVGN
Summed up: as §1

The target of the next test is ETV6 (Homo sapiens, UniProt P41212 1-452). The procedure, abridged: as §1
ETV6, sequence (P41212 whole entry): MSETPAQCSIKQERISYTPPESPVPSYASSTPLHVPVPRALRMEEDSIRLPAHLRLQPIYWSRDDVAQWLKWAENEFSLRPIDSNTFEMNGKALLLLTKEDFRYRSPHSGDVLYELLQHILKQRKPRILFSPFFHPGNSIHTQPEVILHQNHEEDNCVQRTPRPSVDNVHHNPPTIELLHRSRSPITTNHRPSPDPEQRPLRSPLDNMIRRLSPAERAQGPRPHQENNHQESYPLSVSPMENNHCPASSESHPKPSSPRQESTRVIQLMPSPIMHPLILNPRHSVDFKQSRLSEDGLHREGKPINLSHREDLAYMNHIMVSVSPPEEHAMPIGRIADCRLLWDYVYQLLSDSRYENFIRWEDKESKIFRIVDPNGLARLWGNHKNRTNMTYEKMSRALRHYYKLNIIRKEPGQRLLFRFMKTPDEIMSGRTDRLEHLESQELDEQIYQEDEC

ETV5, sequence (P41161 whole entry): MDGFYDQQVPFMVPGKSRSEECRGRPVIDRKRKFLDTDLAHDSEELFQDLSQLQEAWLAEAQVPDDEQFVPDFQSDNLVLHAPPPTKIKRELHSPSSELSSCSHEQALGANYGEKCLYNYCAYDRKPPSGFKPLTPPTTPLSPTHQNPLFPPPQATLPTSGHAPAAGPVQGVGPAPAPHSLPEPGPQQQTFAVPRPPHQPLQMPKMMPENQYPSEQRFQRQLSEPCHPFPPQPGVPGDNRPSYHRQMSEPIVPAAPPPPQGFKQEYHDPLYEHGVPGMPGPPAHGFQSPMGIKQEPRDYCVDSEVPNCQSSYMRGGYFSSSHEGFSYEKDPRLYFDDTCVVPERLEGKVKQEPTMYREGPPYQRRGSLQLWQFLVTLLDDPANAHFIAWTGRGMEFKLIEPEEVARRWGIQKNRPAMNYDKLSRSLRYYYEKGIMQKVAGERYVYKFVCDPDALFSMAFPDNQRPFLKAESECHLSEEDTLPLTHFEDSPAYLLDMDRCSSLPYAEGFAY
SPIB, sequence (Q01892 whole entry): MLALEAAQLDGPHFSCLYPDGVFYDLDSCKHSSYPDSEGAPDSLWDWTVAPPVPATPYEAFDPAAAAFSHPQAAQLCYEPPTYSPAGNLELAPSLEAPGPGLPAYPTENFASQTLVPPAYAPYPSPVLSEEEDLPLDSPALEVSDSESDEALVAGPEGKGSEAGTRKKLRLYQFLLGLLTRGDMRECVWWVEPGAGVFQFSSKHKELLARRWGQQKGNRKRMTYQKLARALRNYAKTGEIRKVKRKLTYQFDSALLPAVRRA
ETV1, sequence (P50549 whole entry): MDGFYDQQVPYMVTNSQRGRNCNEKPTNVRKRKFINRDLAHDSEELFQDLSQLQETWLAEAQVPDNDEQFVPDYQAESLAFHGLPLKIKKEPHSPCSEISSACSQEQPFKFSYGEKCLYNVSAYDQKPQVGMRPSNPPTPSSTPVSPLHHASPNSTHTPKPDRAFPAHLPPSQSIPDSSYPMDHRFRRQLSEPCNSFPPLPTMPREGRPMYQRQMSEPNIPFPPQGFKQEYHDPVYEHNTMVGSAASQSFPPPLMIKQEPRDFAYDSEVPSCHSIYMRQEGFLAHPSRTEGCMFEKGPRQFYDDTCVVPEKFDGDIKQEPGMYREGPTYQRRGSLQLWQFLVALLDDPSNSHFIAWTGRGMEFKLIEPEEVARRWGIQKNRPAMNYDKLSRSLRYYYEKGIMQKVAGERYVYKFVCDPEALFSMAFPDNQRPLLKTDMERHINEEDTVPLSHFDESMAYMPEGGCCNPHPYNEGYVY
ELF1, sequence (P32519 whole entry): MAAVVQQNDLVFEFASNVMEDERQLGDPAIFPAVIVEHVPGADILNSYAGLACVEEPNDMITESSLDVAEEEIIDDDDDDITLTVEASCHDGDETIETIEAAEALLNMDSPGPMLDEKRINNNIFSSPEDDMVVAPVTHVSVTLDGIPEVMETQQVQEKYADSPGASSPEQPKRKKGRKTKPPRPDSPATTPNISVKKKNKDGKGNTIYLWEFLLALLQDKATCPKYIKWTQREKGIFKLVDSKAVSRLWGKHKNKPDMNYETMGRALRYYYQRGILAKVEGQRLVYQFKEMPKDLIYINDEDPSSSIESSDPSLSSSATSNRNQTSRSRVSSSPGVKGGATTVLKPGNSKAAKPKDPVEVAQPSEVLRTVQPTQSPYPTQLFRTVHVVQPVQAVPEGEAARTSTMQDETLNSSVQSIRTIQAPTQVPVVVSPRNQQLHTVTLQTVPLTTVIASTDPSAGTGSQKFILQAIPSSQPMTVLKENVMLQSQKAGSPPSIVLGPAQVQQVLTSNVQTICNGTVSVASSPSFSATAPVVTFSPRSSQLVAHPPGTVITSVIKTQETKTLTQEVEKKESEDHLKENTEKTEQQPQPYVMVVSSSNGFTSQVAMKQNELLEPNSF

Regarding CGGAAC, the binding signal was 1.16 fold enrichment (6-mer frequency, TF over GST control) with FLI1; 1.18 fold enrichment (6-mer frequency, TF over GST control) with ELK1; 1.05 fold enrichment (6-mer frequency, TF over GST control) with GABPA; 1.22 fold enrichment (6-mer frequency, TF over GST control) in the test with ERG; 1.04 fold enrichment (6-mer frequency, TF over GST control) in the test with ELF1; 1.2 fold enrichment (6-mer frequency, TF over GST control) with EHF. For the same sequence, the binding signal in the test with SPI1 was 1.29 fold enrichment (6-mer frequency, TF over GST control); with SPIB, 1.29 fold enrichment (6-mer frequency, TF over GST control); in the test with ELK3, 1.21 fold enrichment (6-mer frequency, TF over GST control); with FEV, 1.16 fold enrichment (6-mer frequency, TF over GST control); with ETV5 it was 1.29 fold enrichment (6-mer frequency, TF over GST control); in the test with SPIC, 1.09 fold enrichment (6-mer frequency, TF over GST control). Besides, the binding signal was 1.04 fold enrichment (6-mer frequency, TF over GST control) with ELF4; 1.23 fold enrichment (6-mer frequency, TF over GST control) with ETV1; 1.11 fold enrichment (6-mer frequency, TF over GST control) in the test with ETV3L; 1.18 fold enrichment (6-mer frequency, TF over GST control) in the test with ETS2; 1.3 fold enrichment (6-mer frequency, TF over GST control) in the test with ELF5; 1.31 fold enrichment (6-mer frequency, TF over GST control) with ETV3. Further, the binding signal in the test with ETV6 was 1.12 fold enrichment (6-mer frequency, TF over GST control).
